# A number with no mark means an inactive call. No rule for the calls is given here.
# Molecular target: Pantothenate synthetase (Mycobacterium tuberculosis (strain ATCC 25618 / H37Rv)) (UniProt P9WIL5)
# Test: Recombinant Mtb pantothenate synthetase (PanC) inhibitors, coupled enzyme, confirmatory (AID 375);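 also: 0% = full reaction with vehicle and 100% = no enzyme background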
# Conditions: coupled enzyme assay; at 10 µM, active compounds read high
# Chain of Pantothenate synthetase (Mycobacterium tuberculosis (strain ATCC 25618 / H37Rv)) (P9WIL5 whole entry, looked up): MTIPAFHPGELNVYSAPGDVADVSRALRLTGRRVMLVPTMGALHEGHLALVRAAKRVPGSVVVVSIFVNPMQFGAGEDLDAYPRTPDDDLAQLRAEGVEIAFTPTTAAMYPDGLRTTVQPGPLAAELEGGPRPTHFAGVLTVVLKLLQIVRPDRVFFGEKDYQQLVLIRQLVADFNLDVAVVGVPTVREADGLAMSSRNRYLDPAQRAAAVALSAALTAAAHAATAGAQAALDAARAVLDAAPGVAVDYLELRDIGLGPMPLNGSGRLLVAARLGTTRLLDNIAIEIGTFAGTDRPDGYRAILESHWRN
row,Structure (SMILES),inhibition
1,O=C(Nc1cccc(F)c1)C1C2C=CC3(CN(CCCN4CCOCC4)C(=O)C13)O2 (stereo unspecified),0%
2,O=C(c1cccnc1)N1CCc2ccccc21,3%
3,COC(=O)c1ccccc1NC(=O)c1cnc2sccn2c1=O,5%
4,OC(COc1ccc2ccccc2c1)CN1CCOCC1 (stereo unspecified),0%
5,CCCS(=O)(=O)N1CCN(Cc2ccc(OCc3ccccc3)c(OC)c2)CC1,4%
6,COc1ccccc1N1CCN(C(=O)c2ccc(S(=O)(=O)N3CCCCCC3)cc2)CC1,2%
7,Cc1cc(N2C(=O)C(=O)/C(=C(/O)c3ccc(F)cc3)C2c2ccc(F)cc2)no1 (stereo unspecified),0%
8,COc1ccc(S(=O)(=O)N(C)CC(=O)N2CCCCC2)cc1Cl,0%
9,COc1ccc(Cl)cc1N1CCN(CCNC(=O)Nc2ccccc2C)CC1,0%
10,COc1ccccc1NC(=O)C1=C(C)Nc2nnnn2C1c1ccccc1OC (stereo unspecified),2%
11,Cc1ccc(N2C(=O)c3oc4ccccc4c(=O)c3C2c2cccc(O)c2)nc1 (stereo unspecified),0%
12,CCCCOCCCNC(=O)c1ccc(NC(C)=O)cc1,0%
13,COc1ccc(C(=O)CSc2nnc(CNc3ccc(C)cc3C)o2)cc1,2%
14,COc1ccc(S(=O)(=O)Cc2ccc(C(=O)N3CCOCC3)o2)cc1,7%
15,CC1(C)Cc2cccc(OCC(O)CN3CCN(c4ccccn4)CC3)c2O1 (stereo unspecified),0%
16,O=C(CSc1nc(C2CCCCC2)n(-c2ccccc2)n1)NCCN1C(=O)CSC1=O,6%
17,CN(C)c1nc(OCCOC(=O)Nc2ccc(Cl)cc2Cl)nc(N(C)C)n1,0%
18,CC1(C)CC(=O)C(C=NC(CCC(N)=O)C(=O)O)=C(O)C1 (stereo unspecified),3%
19,Cc1ccccc1NC(=O)NCCCN1CCN(C2CCCCC2)CC1,0%
20,CCOC(=O)C(C)n1cnc2c(nnn2Cc2ccc(C)cc2)c1=O (stereo unspecified),0%
21,O=C(CSc1oc(-c2ccco2)nc1S(=O)(=O)c1ccccc1)NCC1CCCO1 (stereo unspecified),0%
22,CCOc1cccc(-c2nnc3sc(COc4ccc(OC)cc4)nn23)c1,4%
23,CC(=O)OCC(=O)[C@@]1(O)CC[C@H]2[C@@H]3CCC4=CC(=O)C=C[C@]4(C)[C@@]3(Cl)[C@@H](Cl)C[C@@]21C,0%
24,Cc1n[nH]c(C)c1S(=O)(=O)N1CCN(c2ccccn2)CC1,2%
25,CCN(C(=O)c1ccnc(C(C)(C)C)c1)c1ccccc1,0%
26,COC(=O)CSc1cc(C)nc(NC(C)=O)n1,4%

row,Structure (SMILES),inhibition
1,O=C(COC(=O)CSc1nnc(-c2ccc(Cl)cc2)o1)NCc1ccc2c(c1)OCO2,12%
2,CN(Cc1ccccc1)c1nc2c(c(=O)[nH]c(=O)n2C)n1Cc1ccccc1Cl,3%
3,CC1CCc2c(sc(N)c2C(N)=O)C1 (stereo unspecified),0%
4,CC(C)(C)N=C1NC(=NC(C)(C)C)c2ccccc21,0%
5,CC(C(=O)NCc1cccnc1)N1C(=O)c2ccccc2C1=O (stereo unspecified),0%
6,C=CCn1cc(C(=O)NCCOC)c(=O)c2cc(S(=O)(=O)N(CC)CC)ccc21,0%
7,O=C(Nc1cccc2ccccc12)c1cnccn1,0%
8,O=C(Nc1nccs1)c1ccc(COc2ccccc2Br)o1,0%
9,CC1(C)CC(=O)C=C(Nc2ccc(F)cc2)C1,0%
10,COc1ccc(-c2noc(C3CCCN(C(=O)CCc4ccccc4)C3)n2)cc1 (stereo unspecified),0%
11,CC(C)c1ncc(C(O)c2cccc3ccccc23)n1C (stereo unspecified),0%
12,CCS(=O)(=O)CCn1c([N+](=O)[O-])cnc1C,7%
13,CCCN(S(=O)(=O)c1ccc(OCC)cc1)S(=O)(=O)c1cccs1,0%
14,CC(C)c1ccc(NC(=O)CCNS(=O)(=O)c2cccc3nonc23)cc1,0%
15,O=C(CCCc1cccs1)Nc1nc2c(s1)CCCC2,2%
16,CCCCOc1ccc(C(=O)Nc2ccc(N3CCN(C(=O)C(C)C)CC3)cc2)cc1,6%
17,Nn1cc(-c2ccccc2)nc1SCC(=O)N1CCN(S(=O)(=O)c2ccccc2)CC1,0%
18,COc1ccc(CN(CC(=O)NCC2CCCO2)C(=O)CCC(=O)Nc2cc(C)on2)cc1 (stereo unspecified),0%
19,Cc1nc2ccccc2c(=O)n1NC(=O)c1c(O)c2c(n(CC(C)C)c1=O)CCCC2,0%
20,Cc1ccc(O)c(-c2cc3ccccc3[nH]2)c1,0%
21,Cc1ccc(CCNC(=O)C2CCC(=O)N2C2CCCC2)cc1 (stereo unspecified),0%
22,COc1ccccc1C(=O)NCC(=O)Nc1ccccc1,0%
23,COCCN(C(=O)CNC(=O)c1ccco1)C(C(=O)NC1CCCCC1)c1cccc(OC)c1 (stereo unspecified),0%
24,CN1CCN(C(=O)C2(NC(=O)Nc3cccc(F)c3)CCCCC2)CC1,0%
25,CCN(CCCNC(=O)COc1cc(=O)n(CC)c2ccccc12)c1ccccc1,0%
26,CNc1nnc(-c2cccc(N(C)C)c2)s1,0%

row,Structure (SMILES),inhibition
1,Cc1cc2oc(=O)cc(CN3CCCCC3)c2cc1C(C)C,0%
2,COc1ccc(Nc2nc(OC)nc(N3CCN(c4ccc(OC)cc4)CC3)n2)cc1,1%
3,O=C1CC(C(=O)Nc2ccc(Br)cc2)C2(CCCC2)O1 (stereo unspecified),1%
4,Cc1ccc(-c2csc3ncn(-n4c(C)ccc4C)c(=O)c23)o1,0%
5,Cc1cccc(NC(=O)CCn2ccnc2C)c1,0%
6,COc1ccccc1NC(=O)C1(C)Cc2ccccc2C(=O)O1 (stereo unspecified),0%
7,O=c1c2c(nc3nc(CCc4ccccc4)[nH]n13)CCC2,9%
8,COc1ccc2c(-c3cccnc3)cc(=O)[nH]c2c1,6%
9,Cc1oc(-c2ccccc2F)nc1CS(=O)(=O)CC(=O)NCCCN1CCc2ccccc2C1,0%
10,CCC1CCCCN1CCCNC(=O)c1ccc(CS(=O)(=O)Cc2ccccc2F)o1 (stereo unspecified),4%
11,CCOC(=O)N1CCC(NC(=O)CN2C(=O)CCSc3ccccc32)CC1,0%
12,COc1ccc(NC(=O)CN2CCN(CC(=O)Nc3cc(OC)cc(OC)c3)CC2)cc1,8%
13,CCOc1ccccc1N(CC(=O)NC1CCCC1)C(=O)CCCC(=O)Nc1ccccn1,5%
14,CCCn1nc(NS(=O)(=O)c2ccccc2)c2cc3ccccc3nc21,1%
15,NC(=O)c1cc(-c2ccccc2)nc(Oc2ccccc2)n1,1%
16,O=c1c2cc(N3CCOCC3)ccc2[nH]c(=S)n1CCCN1CCCC1,13%
17,COc1ccc(CCNc2oc(COc3ccccc3Cl)nc2C#N)cc1OC,3%
18,COc1cccc(C(=O)Nc2cc(NC(=O)c3ccco3)ccc2OC)c1,3%
19,Cc1cc(=O)[nH]c(SCc2nc3ncccn3c2Br)n1,11%
20,CC(=O)c1cccc(NC(=O)NCc2ccco2)c1,0%
21,Cc1cc(=O)n(CCO)c(O)c1C#N,0%
22,CCOC(=O)C1=C(N)c2ccccc2CC1C(C)C (stereo unspecified),0%
23,O=C(N1CCCCCC1)N1CCN(C(=O)N2CCOCC2)CC1,0%
24,CC(=O)Nc1nnc(SCC(=O)NCC2CCCO2)s1 (stereo unspecified),0%
25,CC1=C/C(=C/N(C)c2ccccc2)C(=O)S1,1%
26,COC(=O)c1cc(Br)c(=O)n(CCN2CCOCC2)c1,0%

row,Structure (SMILES),inhibition
1,CN=C1CC(C)(C)CC(=O)/C1=C(/O)CCC(=O)NC,0%
2,COCCn1c(NCc2ccc(C)cc2)nc2c1c(=O)[nH]c(=O)n2C,10%
3,CCOC(=O)c1cnn(-c2sc(C(=O)OCC)c(C)c2C(=O)OCC)c1N,0%
4,Cc1nc(SCC(=O)Nc2cc(C)on2)c2c3c(sc2n1)CCCC3,4%
5,COc1ccc(-n2c(SCC#N)nc3ccccc3c2=O)cc1,1%
6,CCOC(=O)c1c(C)[nH]c(C(=O)Cn2c(=O)oc3ccccc32)c1C,4%
7,COc1ccc(N(CC(=O)Nc2ccccc2SC)S(C)(=O)=O)cc1OC,2%
8,Cc1cccc(C2CC(c3ccccc3)Nc3nc(N)nn32)c1 (stereo unspecified),0%
9,c1cncc(-c2nc3c4ccccc4nc(N4CCC(N5CCCCC5)CC4)n3n2)c1,0%
10,COc1cc(NC(=O)c2cc(OC)c(OC)c(OC)c2)c(OC)cc1NC(=O)CN1CCCCC1,1%
11,CCOC(=O)C(C#N)C(c1cccnc1)c1c(C)[nH][nH]c1=O (stereo unspecified),3%
12,Cc1cc(C(=O)NCCCc2ccccc2)no1,10%
13,CCN(CC(=O)NC1CCS(=O)(=O)C1)C(=O)C(c1ccccc1)c1ccccc1 (stereo unspecified),1%
14,CCc1ccc(NC(=O)CSc2nnc(Cc3cccn3C)n2-c2ccc(OC)cc2)cc1,0%
15,CCOc1ccc(N2CC(C(=O)Nc3ccc(F)cc3F)CC2=O)cc1 (stereo unspecified),6%
16,CC(=O)OC(C(=O)NCc1ccco1)c1cccnc1 (stereo unspecified),0%
17,Cc1nc(SCc2ccc(Br)cc2)[nH]c(=O)c1C,0%
18,COc1ccc(Cc2nn3c(-c4cc(OC)c(OC)c(OC)c4)nnc3s2)cc1,0%
19,O=c1[nH]c(=O)n(C2CCCCCC2)c(O)c1C=NCc1ccc(F)cc1,4%
20,COc1ccc(C)cc1NC(=O)CN(Cc1nnc(-c2ccc(Cl)cc2)o1)C1CCCC1,0%
21,COc1c2occc2c(OC)c2c(=O)cc(C)oc12,8%
22,CCCCc1oc2ccccc2c1C(=O)c1cc(I)c(OCCN(CC)CC)c(I)c1,8%
23,CC(C)OC(=O)CSc1nnc(-c2ccccn2)n1-c1ccccc1,8%

# From PubChem BioAssay
